PubChem BioAssay (NCI)
About 83,000 compounds went through this panel and 20% of them were active in at least one assay; those are over-represented in the sample as a whole.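 In brief: 96-well plates, 48 h treatment, single concentration, percent growth endpoint.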 Active and inactive are the calls of the source. Rule for the calls: active = growth percent below 10; inactive = the rest.

Tested on: EKVX NSCLC
Experiment: NCI-60 one-dose screen, 48 h (100 = growth as untreated, 0 = no growth, -100 = all killed)
Conditions: 10 µM

| SMILES | growth |
| --- | --- |
| Cc1ccc(C(=O)N/C(=C2/OCCN2C)[P+](c2ccccc2)(c2ccccc2)c2ccccc2)cc1 | 75.4% (inactive) |
| CN(C)c1ccc(/C=C/c2nc3ccccc3c(=O)n2CC(=O)Nc2ccc(Cl)cc2)cc1 | 80% (inactive) |
| Cc1ccc(CNC(=O)Cc2ccc3c(c2)CN(C2CCC(=O)NC2=O)C3=O)cc1 (stereo not drawn) | 54.5% (inactive) |
| Cc1ccn2c(C(=O)c3ccccc3)cc(-c3cc(-c4ccc(N(C)C)cc4)c(C#N)c(N)n3)c2c1 | 88.6% (inactive) |
| CCOP(=O)(OCC)O[C@H]1CCC(=O)[C@@H]2[C@H]1[C@H]1C[C@@H]3[C@@]4(C)CCCC(C)(C(=O)OC)[C@@H]4CC[C@@]23C=C1C(C)C (stereo partly drawn) | 41.5% (inactive) |
| C#CCNC(=O)CCC(=O)OC[C@]12CC[C@@H](C(=C)C)[C@@H]1C1CC[C@@H]3[C@@]4(C)CCCNC(C)(C)[C@@H]4CC[C@@]3(C)[C@]1(C)CC2 (stereo partly drawn) | 2.91% (active) |
| C/C(=N\N=C\c1ccc(N(C)C)cc1)c1ccc2c(c1)Nc1ccccc1S2 | 47.1% (inactive) |
| O=C(Nc1ccc(Cl)c([N+](=O)[O-])c1)Nc1ccc(Cl)c([N+](=O)[O-])c1 | 17.8% (inactive) |
| COc1ccc(CN2[C@H](C(=O)NCc3ccc(C(=O)NO)cc3)Cc3c([nH]c4ccccc34)[C@H]2C2CC2)cc1 | 51.6% (inactive) |
| O=C(NO)c1ccc(CNC(=O)[C@H]2Cc3c([nH]c4ccccc34)[C@H](c3ccc(Cl)cc3)N2)cc1 | 25% (inactive) |
| O=C(Cn1nc(-c2ccccc2)ccc1=O)NN1C(=O)c2ccccc2C1=O | 101% (inactive) |
| OCc1[nH]nc2cc(Nc3ncc4ccc(Br)c(OC5CCC(O)CC5)c4n3)ccc12 (stereo not drawn) | -27.8% (active) |
| COc1cc2c3c(n(CCCNCCO)c(=O)c2cc1OC)-c1nc2c(cc1C3=O)OCO2 | 79% (inactive) |
| COc1ccc(CN2[C@H](C(=O)NCCCCCCC(=O)NO)Cc3c([nH]c4ccccc34)[C@H]2C2CC2)cc1 | 16.8% (inactive) |
| COc1ccc(C2N(c3ccc(Br)cc3)N=C(C(C)=O)N2[C@H]2[C@H](OC(C)=O)O[C@H](COC(C)=O)[C@@H](OC(C)=O)[C@@H]2OC(C)=O)cc1 (stereo partly drawn) | 59.4% (inactive) |
| CN1C(=O)N(C)C2SC(N/N=C/c3cccs3)=NC21 (stereo not drawn) | 56.2% (inactive) |
| Cc1cc(C)nc(/N=C(\N)Nc2ccc(S(=O)(=O)Nc3nc(C)cc(C)n3)cc2)n1 | 104% (inactive) |

| SMILES | growth |
| --- | --- |
| O=C(Cc1ccc2c(c1)CN(C1CCC(=O)NC1=O)C2=O)NCCc1ccccc1 (stereo not drawn) | 67.2% (inactive) |
| CCNCCCn1c2c(c3cc(OC)c(OC)cc3c1=O)C(=O)c1cc3c(nc1-2)OCO3 | 76.6% (inactive) |
| O=C(CNc1nc(-c2ccccc2)cs1)Nc1ccc(Cl)cc1[N+](=O)[O-] | -8.05% (active) |
| Cc1ccc2nc(-c3ccc(-c4nnc(SCC(=O)Nc5ccc(Cl)cc5)o4)cc3)[nH]c2c1 | 58.7% (inactive) |
| Cc1ccc(C(=O)NNC(=O)CSc2nc3ccccc3c(=O)[nH]2)cc1 | 97.2% (inactive) |
| CN(C)CCNC(=O)OCCCCOc1cc(O)c2c(=O)cc(-c3ccccc3)oc2c1 | 11.7% (inactive) |
| CCCCSc1nc(Nc2ccc(/C(C)=N/NC(N)=S)cc2)c(C#N)c(-c2ccccc2)n1 | 62.5% (inactive) |
| O=c1[nH]c2ccccc2cc1CSc1ccc(Nc2nccc(-c3ccc4c(c3)OCO4)n2)cc1 | 94.2% (inactive) |
| COc1cc2oc(-c3cccc(C(=O)Nc4ccc(Cl)cc4)c3)cc(=O)c2c(OCCNC(=O)CNC(=O)OC(C)(C)C)c1OC | 64.7% (inactive) |
| Cc1ccc2nc(-c3ccc(-c4nnc(SCC(=O)Nc5ccc(Br)cc5)o4)cc3)[nH]c2c1 | 85.1% (inactive) |
| COc1ccc(CN2[C@@H](C(=O)NCc3ccc(C(=O)NO)cc3)Cc3c([nH]c4ccccc34)[C@@H]2C)cc1 | 11.9% (inactive) |
| O=C(CNc1nc(-c2ccccc2)cs1)Nc1cccc(Cl)c1 | 13.6% (inactive) |
| NS(=O)(=O)c1ccc(NC(=O)CSc2ccc(-c3ccc(Cl)cc3)nn2)c(Br)c1 | 47.4% (inactive) |
| Clc1ccc2c(N/N=C/c3c[nH]c4ccc(Br)cc34)ccnc2c1 | -93% (active) |
| Cc1ccc(-c2ccc(SCC(=O)Nc3ccc(S(N)(=O)=O)cc3Br)nn2)cc1 | 62.5% (inactive) |
| CC(=O)Nc1ccc(-c2cn(-c3cccc(C(=O)Nc4cccc(OC(F)(F)F)c4)c3)nn2)cn1 | 105% (inactive) |
